Laboratory results as given in PubChem BioAssay AID1851 (National Center for Advancing Translational Sciences (NCATS), 2009).
“And” between values parts separate entries of the source, which are not always exact repeats. Equal values may be shown once. Hit rate of the full screen: of about 16,000 compounds, about 5,800 (36%) were called active. Another 23% or so got no clear call; they are omitted. Calls follow the shape of the dose curve; as a rule, active = well fitted curve in the direction sought with a large enough effect; inconclusive = small, poorly fitted or top-dose-only effect, or effect the other way; inactive = no such curve, though single readings can be large or run the other way. The list shows a part of the results.

molecular target: Cytochrome P450 2C19 (Homo sapiens) (UniProt P33261); test: Cytochrome panel assay with activity outcomes; conditions: recombinant CYP, pro-luciferin dealkylation, luminescence, p450-cyp2c19; series mostly up to 57.1 µM
Sequence (P33261 whole entry, looked up): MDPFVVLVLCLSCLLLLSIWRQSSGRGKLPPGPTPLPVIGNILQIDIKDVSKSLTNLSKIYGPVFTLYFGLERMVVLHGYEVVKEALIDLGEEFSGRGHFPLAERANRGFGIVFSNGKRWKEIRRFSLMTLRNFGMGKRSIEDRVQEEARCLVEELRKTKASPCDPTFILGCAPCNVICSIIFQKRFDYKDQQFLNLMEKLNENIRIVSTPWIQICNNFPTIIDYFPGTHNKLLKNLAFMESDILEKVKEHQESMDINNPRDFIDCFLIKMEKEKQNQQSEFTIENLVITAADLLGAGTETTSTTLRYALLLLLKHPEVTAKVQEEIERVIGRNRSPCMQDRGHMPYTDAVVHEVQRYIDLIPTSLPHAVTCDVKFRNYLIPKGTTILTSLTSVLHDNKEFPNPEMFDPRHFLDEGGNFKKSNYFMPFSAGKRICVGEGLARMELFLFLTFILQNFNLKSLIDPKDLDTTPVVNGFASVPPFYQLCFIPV
% is scaled to controls: 0 for no effect and ±100 for the full control effect.

Row | Structure (SMILES) | AC50 | activity, negative = inhibition
1 | CCOC(=O)c1[nH]c(COC(=O)CCOc2ccccc2OC)c(C(=O)OCC)c1C | 4.47 µM (active) | –
2 | CN(C)c1ncc2nc(-c3ccc(Cl)cc3)c(=O)n(Cc3ccc(F)cc3)c2n1 | inactive | –
3 | Cc1ccc(C(C)C)n1C(=O)OC(C)(C)C | – | 4.81% [at 11.4 µM] (inactive)
4 | COc1cc([C@@H](O)CO)ccc1OS(=O)(=O)O | inactive | –
5 | CCCCN=c1sc(C(=O)OC)cc(=O)n1CCCC | 2.24 µM (active) | –
6 | N[C@H](CCCP(=O)(O)O)C(=O)O | inactive | –
7 | COc1ccc2c(c1)OC1=C(C(=O)CCC1)C2C1=C(O)CCCC1=O (stereo unspecified) | 15.8 µM (active) | –
8 | CCOc1ccc(NC2=NCC(=O)N2Cc2cccs2)cc1 | 11.2 µM (active) | –
9 | Cc1ccc([N+](=O)[O-])cc1NC(=S)NC(=O)CC(C)(C)C | 4.47 µM (active) | –
10 | CCN(CC)CCOc1ccc(Cc2ccccc2)cc1 | 15.8 µM (active) | –
11 | CNC(=O)NC(=S)NC(=O)c1ccc(OC)cc1 | 14.1 µM (active) | –
12 | C#CCSc1nc(Cc2ccc(Cl)cc2)nc2ccccc12 | 0.501 µM (active) | –
13 | Cc1cc([N+](=O)[O-])nn1Cc1ccccc1F | 11.2 µM (active) | –
14 | COC(=O)CNC(c1ccccc1Cl)c1cc(Br)ccc1NC(=O)CCN1CCOCC1 (stereo unspecified) | 28.2 µM (active) | –
15 | Cc1ccc(S(=O)(=O)NCCSc2nnnn2C)cc1 | 5.01 µM (active) | –
16 | CN1[C@@H](CC(=O)c2ccccc2)CCC[C@@H]1C[C@@H](O)c1ccccc1 | inactive | –
17 | COc1ccc(CC(NC(C)=O)C(=O)NC2CCN(C(=O)Nc3ccc(Cl)cc3)CC2)cc1OC (stereo unspecified) | inactive | –
18 | O=C(CCN1CCN(CC(=O)Nc2ccccc2Cl)CC1)Nc1ccccc1F | 2.51 µM (active) | –
19 | Cc1ccccc1-c1cncnc1Nc1ccc(F)cc1 | 5.01 µM (active) | –
20 | COc1ccc(C(=S)Nc2ccccc2)cc1 | 3.98 µM (active) | –
21 | COCCn1c(C)cc(C2=NNC(=Nc3ccc(F)cc3)SC2)c1C | 6.31 µM (active) | –

Row | Structure (SMILES) | AC50 | activity, negative = inhibition
22 | O=C(O)c1cc(-c2ccc(-c3ccc(-c4cc(C(=O)O)c5cc(Cl)ccc5n4)cc3)cc2)nc2ccc(Cl)cc12 | – | -23.2% [at 11.4 µM] (inactive)
23 | C[C@H](O)[C@H](O)[C@@H]1CNc2nc(N)[nH]c(=O)c2N1 | inactive | –
24 | CC(C)(CC(=O)Nc1ccccc1)C(=O)O | – | 43% [at 11.4 µM] (inactive)
25 | O=C(Nc1ccccc1)N1CC[C@@]2(CCCN(C(=O)c3cnccn3)C2)C1 | inactive | –
26 | COC(=O)C/C=C\[C@@H](C)[C@@H](/C=N\O[C@@H](C)CN1CCCc2nc(C)c(C)cc21)NS(=O)(=O)c1ccc(C)cc1 | – | -27.4% [at 11.4 µM] (inactive)
27 | COc1cccc(-c2ccc3ncnc(N(C)C)c3c2)c1 | 3.16 µM (active) | –
28 | Cc1sc(N)c(C(=O)c2cccc(C(F)(F)F)c2)c1C | inactive | –
29 | COc1ccc(OC)c(Nc2nc(-c3cccc([N+](=O)[O-])c3)nc3ccccc23)c1 | inactive | –
30 | CCOC(=O)c1ccc(NC(=O)C2(c3ccc(OC)cc3)CCOCC2)cc1 | 2.24 µM (active) | –
31 | O=C(CC1C(=O)N(c2ccc(Cl)cc2)C(=S)N1CCc1ccncc1)Nc1ccc(F)cc1 (stereo unspecified) | 0.02 µM (active) | –
32 | C=CCNc1nc(SCC=C)nc2ccsc12 | 8.91 µM (active) | –
33 | Cc1cccc(CNc2ccnc(-c3cccc(C#N)c3)n2)c1 | 2.51 µM (active) | –
34 | CC(=O)c1cnc2cc(C)nn2c1C | inactive | –
35 | COc1cc(OC)cc(C(=O)Nn2cc(C(=O)N3CCN(C)CC3)c3ccccc3c2=O)c1 | inactive | –
36 | CCOC(=O)c1cnc2c(cnn2C)c1NCCCN(C)C | inactive | –
37 | Cc1ccc(C(=O)NN2CCOCC2)cc1 | inactive | –
38 | COc1ccc(C(NC(=O)c2ccc(-c3ccccc3)cc2)c2ccccc2)cc1 (stereo unspecified) | inactive | –
39 | COC(=O)C(NS(=O)(=O)c1ccc(NC(C)=O)cc1)C(C)C (stereo unspecified) | 3.16 µM (active) | –
40 | O=C(O)c1ccc(Nc2ccnc3cc(Cl)ccc23)cc1O | – | -17.2% [at 11.4 µM] (inactive)
41 | Clc1ccc(CSCCc2ccncc2)cc1Cl | 0.1 µM (active) | –
42 | O=C(Nc1nc2ccccc2n1Cc1ccccc1)c1ccc(COc2ccccc2[N+](=O)[O-])o1 | 1.26 µM (active) | –

Row | Structure (SMILES) | AC50 | activity, negative = inhibition
43 | c1ccc2cc(Sc3ncnc4c3oc3ccccc34)ccc2c1 | 2 µM (active) | –
44 | COc1ccc2c(c1)c(CC(=O)O)c(C)n2C(=O)c1ccccc1 | inactive | –
45 | COc1ccc(-n2c(=O)c(-c3ccccc3)nc3cnc(N4CCOCC4)nc32)cc1 | inactive | –
46 | CCOc1cc(/C=N/NC(=O)c2cccc([N+](=O)[O-])c2)ccc1OS(=O)(=O)c1ccccc1 | 14.1 µM (active) | –
47 | CCOc1ccc(NC(=O)CSc2nc(C)c3c(c2C#N)CCCC3)cc1 | 2.82 µM (active) | –
48 | Cc1cc(Cl)ccc1OCC(=O)NCc1ccncc1 | 1.26 µM (active) | –
49 | CN(C)c1ncc2ncc(=O)n(C)c2n1 | inactive | –
50 | OC[C@@H]1O[C@@H](n2cnc3c(N[C@H]4CCC[C@@H]4O)ncnc32)[C@H](O)[C@H]1O | inactive | –
51 | N#Cc1cc2nc(O)c(O)nc2cc1[N+](=O)[O-] | inactive | –
52 | COc1ccc(CNc2cc(-c3ccccc3Cl)ncn2)c(OC)c1 | 2 µM (active) | –
53 | CCN(CC)c1ccc(C(=O)OCc2cc(=O)oc3cc(O)ccc23)cc1 | 0.355 µM (active) | –
54 | COC(=O)[C@@]1(Cc2ccccc2)[C@H]2c3cc(C(=O)N4CCCC4)n(Cc4cc(F)cc5c4OCOC5)c3C[C@H]2CN1C(=O)c1ccccc1 | 0.251 µM (active) | –
55 | CC(=O)Oc1ccccc1C(=O)Oc1ccccc1C(=O)O | inactive | –
56 | Cc1ccc(C(=O)NNC(=O)CSc2nnc(-c3ccncc3)n2-c2ccc(C)cc2)cc1 | 5.62 µM (active) | –
57 | CCc1ccc(NC(=O)c2cc(C(C)C)on2)cc1 | inactive | –
58 | CC1=NS(=O)(=O)c2cc(Cl)ccc2N1 | inactive | –
59 | CO[C@H]1COC(=O)C/C=C\[C@@H](C)COC(=O)[C@@H](CCSC)NC(=O)C/C=C\[C@@H]1C | – | -53.8% [at 11.4 µM] (inactive) and -16.1% [at 11.4 µM] (inactive)
60 | Cn1c(=O)c(-c2cccc(C#N)c2)nc2cnc(Oc3ccccc3)nc21 | inactive | –
61 | COc1ccccc1-c1nccc(NCc2cccc(C)c2)n1 | 10 µM (active) | –
